Measurements as given in PubChem BioAssay (NCI).
The panel holds about 79,000 compounds, 15% with a hit somewhere; the sample as a whole holds those more often. Unmarked numbers belong to inactive results. Activity calls are given as the source filed them. Rule as the data show it: active = growth inhibition above about 70%; inactive = the rest.

Legend:
[1] = NCI Yeast Anticancer Drug Screen. Data for the rad50 strain (AID 155);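 also: 0% = growth of vehicle-only cultures of the same strain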; settings: S. cerevisiae rad50 strain growth inhibition; at 50.0 µM; stronger effect = higher value
Method in brief: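 A DNA repair-deficient yeast mutant serves as the test organism; compound-induced growth inhibition is calculated against vehicle-treated cells.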

[2] = NCI Yeast Anticancer Drug Screen. Data for the mec2-1 strain (AID 157); settings: S. cerevisiae mec2-1 strain, at 50.0 µM, stronger effect = higher value
Method in brief: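 Compounds were applied to mec2-1 yeast cells. Their growth was then compared with that of vehicle-treated cultures to give growth inhibition.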

[3] = NCI Yeast Anticancer Drug Screen. Data for the sgs1 mgt1 strain (AID 161);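 also: 0% = growth of cultures given vehicle only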; settings: S. cerevisiae sgs1 mgt1 strain, at 50.0 µM, stronger effect = higher value
Method in brief: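 Compounds are added to genetically altered yeast, and growth is compared with cultures given vehicle alone to give percent inhibition.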

[4] = NCI Yeast Anticancer Drug Screen. Data for the cln2 rad14 strain (AID 165);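 also: 0% = growth equal to vehicle treated cultures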; settings: S. cerevisiae cln2 rad14 strain, at 50.0 µM, stronger effect = higher value
Method in brief: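 Strain: cln2 rad14 yeast, altered in cell cycle control and DNA damage repair. Read-out: growth inhibition vs vehicle.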

[5] = NCI Yeast Anticancer Drug Screen. Data for the bub3 strain (AID 167); settings: S. cerevisiae bub3 mutant strain, at 50.0 µM, stronger effect = higher value
Method in brief: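 Inhibition values come from growth of compound-treated mutant yeast normalised to vehicle-treated controls.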

[6] = NCI Yeast Anticancer Drug Screen. Data for the mlh1 rad18 strain (AID 175); settings: S. cerevisiae mlh1 rad18 strain growth inhibition; at 50.0 µM; stronger effect = higher value
Method in brief: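 A repair-deficient yeast strain is exposed to test compound, and growth is scored relative to vehicle-treated controls.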

SMILES	growth inhibition [1]	growth inhibition [2]	growth inhibition [3]	growth inhibition [4]	growth inhibition [5]	growth inhibition [6]
OC(CNc1ccc(Cl)nn1)c1ccccc1 (configuration not stated)	-3.35%	-10.3%	21%	13.4%	9.7%	-15.2%
O=C1CC(NC(=O)C(F)(F)F)c2c1csc2Br (configuration not stated)	-20.6%	-2.55%	-9.1%	-12.6%	-11%	20.2%
CCOC(=N)CC(=O)Nc1ccccc1	4.45%	1.1%	1.65%	-1.6%	3.6%	2.35%
COc1cc(/C=C/C(=O)OC2C(O)C3CC(OC(=O)c4cc(OC)c(OC)c(OC)c4)CC2N3C)cc(OC)c1OC (configuration not stated)	0.55%	-21.6%	7.6%	6.15%	-7.95%	-4.95%
COc1cc2c(cc1OC)C(=O)C1(CO)COC(=O)C1C2 (configuration not stated)	-7.7%	-19%	-2.15%	-1.4%	-1%	5.9%
COc1ccc(NC(=O)C(=O)NNC(=O)c2sc(NNC(C)=O)nc2C)c([N+](=O)[O-])c1	27.3%	-10.7%	39.2%	8.4%	20.6%	5.3%
CCCCCC(C)(O)CCC (configuration not stated)	-5.9%	-6.65%	3.65%	-3.45%	6.9%	-3.55%
CCCCC1SC(N)=NC1=O (configuration not stated)	14.9%	-2.35%	12.5%	53.2%	3.9%	-17.7%
O=C(NCCc1c[nH]c2ccccc12)C1CCCCC1	-3.65%	-5.45%	7.85%	-25.6%	14.1%	-10.1%
OCCCN=C1CCCCC1	-3.4%	-10.3%	-35.5%	-54.4%	-11%	-13.3%
O=C1/C(=C/c2ccccc2)SC(=S)N1C1c2ccccc2Oc2ccccc21	35.4%	14.6%	53.8%	38.8%	5.25%	30.1%
O=C1c2ccccc2C(=O)C2C1C1C(=O)c3ccccc3C(=O)C21 (configuration not stated)	-14.6%	-1.5%	2.45%	-20.2%	-8.6%	24.6%
COc1cccc(NC(=S)Nn2c(C)nc3ccccc3c2=O)c1	-25.2%	-14%	-17.1%	0.25%	-11.3%	-28.6%
O=C1CCCc2ccc3c(c21)CC1(Cc2ccccc2C1)C3	-7.05%	-40.2%	8.65%	-6%	4.05%	-5.8%
C[C@@]1(Cc2ccccc2)C(=O)N2[C@@H](CO)C(c3ccccc3)O[C@]2(C)c2ccccc21 (some centres not stated)	-10.8%	4.7%	-14.7%	-6.05%	-8.8%	-29.3%
c1ccc(C2(c3ccccc3)CC([P+](c3ccccc3)(c3ccccc3)c3ccccc3)N=N2)cc1 (configuration not stated)	99.3% (active)	99.6% (active)	99.7% (active)	99.4% (active)	97.5% (active)	99.5% (active)
CCCCc1c2c(nc3c1CCCC3=O)CCCC2	8.7%	8.45%	27.4%	15.8%	37.9%	-0.8%
O=C(O)C1CSC(c2ccccc2O)N1 (configuration not stated)	-17.6%	-2.75%	-4.6%	-26.9%	5.4%	-8.75%
C/C(=N\O)c1cccs1	3.8%	-4.05%	-6%	-8.9%	-0.25%	-1.4%
Cc1cc(NS(=O)(=O)c2ccc(NC(=O)c3ccc(Cl)c4c(Nc5ccc(S(N)(=O)=O)cc5)c5ccccc5nc34)cc2)no1	34%	36.8%	33.5%	46.2%	31.4%	68.1%
OCCN(Cc1ccccn1)Cc1ccccn1	14%	-3.7%	36.2%	11.2%	8.4%	9%

SMILES	growth inhibition [1]	growth inhibition [2]	growth inhibition [3]	growth inhibition [4]	growth inhibition [5]	growth inhibition [6]
CCNCC(=O)Nc1ccccc1C(=O)OCC	-2.7%	14%	0.2%	-22.5%	8.6%	10.1%
CCOP(=O)(O)C(c1ccccc1)c1ccccc1	-2.45%	7.5%	3.5%	-10.7%	5.3%	6.85%
Cc1c(C)c(C)c(CC2(C)CSC2)c(CC2(C)CSC2)c1C	-1.65%	-20.2%	-12.6%	14.6%	-41.8%	10.9%
O=C(NCc1ccccc1)NC(c1ccccc1)(c1ccccc1)c1ccccc1	28.9%	14.2%	34.6%	11.8%	-4.25%	30.9%
CC(=O)Oc1cc2c(cc1OC(C)=O)C1(C)CCC2(C)c2cc(OC(C)=O)c(OC(C)=O)cc21	1.6%	0.2%	3.6%	9.55%	-2.7%	14.3%
OCc1ccccc1F	-42.4%	-34%	-20.6%	-15.3%	-15.1%	-36.2%
CCCC[N+](C)(C)CC[N+](C)(C)CCCC	4.25%	-14.9%	-10%	-36.3%	-1.4%	-16.2%
COc1nc(NC2OC(CO)C(O)C(O)C2O)c(C(C)=O)c(=O)n1C (configuration not stated)	12.2%	2.25%	24.1%	15.2%	-6.25%	12.5%
CCN(CC)CCN1C(=O)N(CCN(CC)CC)C(=O)C(CC)(CC)C1=O	13.9%	-2.15%	12.5%	22.9%	-1.65%	34.1%
CCCOC(=O)C(O)c1ccc(C)cc1 (configuration not stated)	-1.5%	-11.8%	12.9%	-3.75%	5.7%	-14.7%
CC(=O)Oc1ccc(OC(C)=O)c2c(OC(C)=O)ccc(OC(C)=O)c12	0.45%	2.15%	1.55%	-10.3%	53.8%	-6.8%
O=C(O)c1ccc(CS(=O)c2ccccc2)c([N+](=O)[O-])c1 (configuration not stated)	8.2%	-0.7%	-1.45%	14.4%	-4.9%	24.7%
CCOc1c(F)ccc(F)c1-c1c(F)ccc(F)c1OCC	-7.5%	-0.3%	5.65%	2.4%	3.3%	-5.2%
CC(=O)c1cc(C(C)=O)c2cc(C)cc(O)c2c1O	15.7%	-13.9%	8.45%	1.9%	13.9%	-9.7%
Cc1cccc(C[N+](C)(C)CCO)c1C	-0.5%	-13.2%	3.4%	6.7%	3.45%	-20.6%
CSc1nc(N)c(N)c(N)n1	0.1%	2.9%	-2.75%	-21.8%	11.8%	14.4%
COC(=O)C1CCC(C)(C(=O)OC)C1(C)C (configuration not stated)	0%	-15.2%	-11.9%	-1.3%	-12.4%	-3.75%
CCOP(=O)(OCC)/C(C#N)=C/c1c(C)[nH]c2ccccc12	0.5%	-10.8%	18.6%	13.4%	-7.45%	25.7%
CC1=CC(=O)/C(=C\c2ccc3c(c2)OCO3)C(C)(C)C1	-23.1%	-8.45%	4.5%	-19.4%	52.3%	-1.5%
COc1cc2c(cc1OC)C1c3cc(OC)c(OC)cc3CC(=O)N1CC2 (configuration not stated)	17.6%	7.1%	38.5%	19.3%	24.5%	37.6%
O=C(c1cc2ccccc2s1)c1ccccc1Cc1cccc2ccccc12	33.8%	7.25%	31.2%	21.2%	5.45%	-0.75%
